{"source": "PubChem BioAssay AID1851", "about": "(National Center for Advancing Translational Sciences (NCATS), 2009)", "note": "Out of some 16,000 compounds screened, about 4,000 (25%) were called active. Another 26% or so got no clear call; they are omitted. A selection follows. Values without a mark were called inactive. Calls come from the whole dose curve; as a rule, active = well fitted curve in the direction sought with a large enough effect; inconclusive = small, poorly fitted or top-dose-only effect, or effect the other way; inactive = no such curve, though single readings can be large or run the other way. % is set by controls: 0 for no effect and ±100 for the full control effect.", "data": [{"molecular_target": "Cytochrome P450 2C9 (Homo sapiens) (UniProt P11712)", "sequence (P11712 whole entry, looked up)": "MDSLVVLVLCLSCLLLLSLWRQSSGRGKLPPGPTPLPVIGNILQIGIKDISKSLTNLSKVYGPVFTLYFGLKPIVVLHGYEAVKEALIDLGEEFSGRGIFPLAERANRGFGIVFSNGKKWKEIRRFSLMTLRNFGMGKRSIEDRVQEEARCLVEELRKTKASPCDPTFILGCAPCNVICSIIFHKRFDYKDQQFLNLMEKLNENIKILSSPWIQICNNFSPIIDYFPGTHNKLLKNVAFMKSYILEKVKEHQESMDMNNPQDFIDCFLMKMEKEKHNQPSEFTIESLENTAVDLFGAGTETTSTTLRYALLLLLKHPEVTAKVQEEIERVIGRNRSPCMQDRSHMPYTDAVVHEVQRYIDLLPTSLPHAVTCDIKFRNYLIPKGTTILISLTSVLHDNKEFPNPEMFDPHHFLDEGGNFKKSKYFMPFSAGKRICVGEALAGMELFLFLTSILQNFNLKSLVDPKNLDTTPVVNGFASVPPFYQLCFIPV", "assay": "Cytochrome panel assay with activity outcomes", "details": "recombinant CYP, pro-luciferin dealkylation, luminescence, p450-cyp2c9; series mostly up to 57.1 µM", "values": [{"smiles": "N#Cc1ccc(CN2CCC3(CC2)CCN(C(=O)Oc2ccccc2)CC3)cc1", "activity, negative = inhibition": "inactive"}, {"smiles": "CC1=CC(=O)C2=C(C)C[C@@H](O)[C@@H]3[C@@H](OC(=O)[C@H]3C)[C@H]12", "activity, negative = inhibition": "inactive"}, {"smiles": "CS(=N)(=O)CC[C@@H](N)C(=O)O", "note": "(some centres undefined)", "activity, negative = inhibition": "inactive"}, {"smiles": "CCOC(=O)c1[nH]c(C)c(C(=O)N2CCC3(CC2)OCCO3)c1C", "AC50": "20 µM (active)"}, {"smiles": "CC(C)(C)CC(=O)NC(=S)Nc1ccccc1C(F)(F)F", "AC50": "2.51 µM (active)"}, {"smiles": "CC(C)CN1CCC2(CC1)CCN(S(C)(=O)=O)CC2", "activity, negative = inhibition": "inactive"}, {"smiles": "C[C@]1(C(=O)O)[C@@H]2CC[C@@H](O2)[C@@]1(C)C(=O)O", "activity, negative = inhibition": "inactive"}, {"smiles": "C=C[C@H]1CN2CC[C@@H]1C[C@H]2[C@@H](O)c1ccnc2ccccc12", "activity, negative = inhibition": "inactive"}, {"smiles": "COc1ccc(NC(=O)NC2CC3CCCC(C2)N3Cc2ccccc2)cc1", "note": "(centres undefined)", "activity, negative = inhibition": "inactive"}, {"smiles": "CCCN1CCC[C@H](c2cccc(C#N)c2)C1", "activity, negative = inhibition": "inactive"}, {"smiles": "CC(C)CCC[C@@H](C)[C@@H]1CC[C@@H]2[C@H]3CC[C@H]4C[C@@H](N)CC[C@@]4(C)[C@@H]3CC[C@]21C", "activity, negative = inhibition": "4.77% [at 11.4 µM]"}, {"smiles": "c1ccc(CN2CCCC3(CCNCC3)C2)cc1", "activity, negative = inhibition": "inactive"}, {"smiles": "COC(=O)[C@@H]1[C@@H]2C[C@H]3c4[nH]c5cc(OC)ccc5c4CCN3C[C@@H]2C[C@H](OC(=O)/C=C\\c2cc(OC)c(OC)c(OC)c2)[C@H]1OC", "activity, negative = inhibition": "inactive"}, {"smiles": "CCN1C[C@@]2(COC)[C@H]3[C@@H](OC)[C@H]4C1[C@@]3([C@H](OC)C[C@@H]2O)[C@H]1C[C@@]2(O)[C@@H](OC(=O)c3ccccc3)[C@@H]1[C@@]4(OC(C)=O)[C@H](O)[C@@H]2OC", "activity, negative = inhibition": "inactive"}, {"smiles": "CC(C)C(=O)CP(=O)(O)O", "activity, negative = inhibition": "13.2% [at 11.4 µM]"}, {"smiles": "C[C@@]12CC(=O)[C@H]3[C@@H](CCC4=CC(=O)CC[C@]43C)[C@H]1CCC2=O", "activity, negative = inhibition": "inactive"}, {"smiles": "c1cc(C2N3CCCN2CC3)ccn1", "note": "(centres undefined)", "activity, negative = inhibition": "9.12% [at 11.4 µM]"}, {"smiles": "O=[As](O)(O)c1ccc2nc3cc([As](=O)(O)O)ccc3nc2c1", "activity, negative = inhibition": "1.65% [at 11.4 µM]"}, {"smiles": "CNC(=S)NC1CC2CCCC(C1)N2CC(C)C", "note": "(centres undefined)", "activity, negative = inhibition": "inactive"}, {"smiles": "CNC[C@H](O)c1ccc(OC(=O)C(C)(C)C)c(OC(=O)C(C)(C)C)c1", "activity, negative = inhibition": "inactive"}, {"smiles": "O=C(c1cc(-c2ccccc2)nc2ccccc12)N1CCC2(CC1)OCCO2", "AC50": "28.2 µM (active)"}, {"smiles": "CCCN1CCC[C@@H]2Cc3[nH]ncc3C[C@H]21", "activity, negative = inhibition": "inactive"}, {"smiles": "C[N+](C)(C)CCCCCC[N+](C)(C)C", "activity, negative = inhibition": "21.2% [at 25.6 µM]"}, {"smiles": "CCOc1ccc(C2C(C#N)=C(N)Oc3c2c(=O)oc2ccccc32)cc1", "note": "(centres undefined)", "AC50": "0.0224 µM (active)"}, {"smiles": "Nc1nc(N)c(N=Nc2ccc([As](=O)(O)O)c(O)c2)c(N)n1", "activity, negative = inhibition": "-7.93% [at 11.4 µM]"}, {"smiles": "O=C(OC1CCN(CCCl)CC1)C(c1ccccc1)c1ccccc1", "activity, negative = inhibition": "inactive"}, {"smiles": "COc1ccc2c(c1O)-c1cccc3c1[C@H](C2)N(C)CC3", "activity, negative = inhibition": "inactive"}, {"smiles": "C/C=C1\\C[C@H](C)[C@@](O)(CO)C(=O)OCC2=CCN3CC[C@@H](OC1=O)[C@@H]23", "activity, negative = inhibition": "inactive"}, {"smiles": "COC(=O)Nc1nc2ccc(C(=O)c3cccs3)cc2[nH]1", "activity, negative = inhibition": "inactive"}, {"smiles": "CCCc1nc2ccccc2c(=O)n1-c1ccc(OC)cc1", "AC50": "25.1 µM (active)"}, {"smiles": "O=c1cc(-c2ccc(O)cc2)oc2cc(O)cc(O)c12", "activity, negative = inhibition": "inactive"}, {"smiles": "COC(=O)N1CCC2(CCCN(C)C2)CC1", "activity, negative = inhibition": "inactive"}, {"smiles": "C[N+]1([O-])[C@@H]2CC(OC(=O)[C@@H](CO)c3ccccc3)C[C@@H]1[C@H]1O[C@H]12", "note": "(some centres undefined)", "activity, negative = inhibition": "inactive"}, {"smiles": "CC(C)[C@@H]1CN[C@H](C(=O)O)[C@@H]1CC(=O)O", "activity, negative = inhibition": "inactive"}, {"smiles": "CC1(C)CCC(C)(C)c2c1ccc(O)c2Cc1c(O)ccc2c1C(C)(C)CCC2(C)C", "activity, negative = inhibition": "-17.2% [at 11.4 µM]"}, {"smiles": "COc1cc2c(c(OC)c1OC)-c1ccc(O)c(=O)cc1[C@H](N)CC2", "activity, negative = inhibition": "inactive"}, {"smiles": "CN(C)CCC=C1c2ccccc2CCc2ccccc21", "activity, negative = inhibition": "inactive"}, {"smiles": "C[N+]1(C)CCO[C@](O)(c2ccc(-c3ccc([C@]4(O)C[N+](C)(C)CCO4)cc3)cc2)C1", "activity, negative = inhibition": "inactive"}, {"smiles": "CCc1ccc(CCN2CCCCC2)nc1", "activity, negative = inhibition": "-14.9% [at 11.4 µM]"}, {"smiles": "CC(C)CC(=O)C[C@H](O)C(Cl)(Cl)Cl", "activity, negative = inhibition": "-21.3% [at 11.4 µM]"}, {"smiles": "Oc1ccc2c3c1O[C@H]1c4oc5ccccc5c4C[C@]4(O)[C@H](C2)N(CC2CC2)CC[C@@]314", "activity, negative = inhibition": "inactive"}, {"smiles": "CCN(CCCl)Cc1ccccc1Br", "activity, negative = inhibition": "inactive"}, {"smiles": "C[C@H]1CC[C@]2(OC1)O[C@@H]1C[C@@H]3[C@@H]4CC[C@H]5C[C@@H](O)CC[C@]5(C)[C@@H]4CC(=O)[C@@]3(C)[C@H]1[C@@H]2C", "activity, negative = inhibition": "inactive"}, {"smiles": "O=C(O)[C@@H]1C[C@H]1[C@@H](NP(=O)(c1ccccc1)c1ccccc1)c1ccccc1", "activity, negative = inhibition": "inactive"}, {"smiles": "COc1ccc2[nH]cc(C3=CCNCC3)c2c1", "activity, negative = inhibition": "inactive"}, {"smiles": "C/C(=N\\OC(=O)NC(C)C)c1sc(-c2ccc(Cl)cc2)nc1C", "AC50": "7.08 µM (active)"}, {"smiles": "O=P(O)(O)CCP(=O)(O)O", "activity, negative = inhibition": "-4.93% [at 11.4 µM]"}, {"smiles": "CN1C(=O)CCS(=O)(=O)[C@@H]1c1ccc(Cl)cc1", "activity, negative = inhibition": "8.83% [at 25.6 µM]"}, {"smiles": "c1ccc(CCN2CCOCC2)nc1", "activity, negative = inhibition": "-0.553% [at 11.4 µM]"}, {"smiles": "CC(C)N(CC[C@@](C(N)=O)(c1ccccc1)c1ccccn1)C(C)C", "activity, negative = inhibition": "inactive"}, {"smiles": "CC(C)(C)c1o[nH]c(=O)c1C[C@H](N)C(=O)O", "activity, negative = inhibition": "inactive"}, {"smiles": "O=[N+]([O-])c1ccc(S(=O)(=O)Cc2ccccc2)c([N+](=O)[O-])c1", "AC50": "3.16 µM (active)"}, {"smiles": "O=C(Oc1ccccc1)N1CCC2(CC1)CN(Cc1ccncc1)C2", "AC50": "3.16 µM (active)"}, {"smiles": "O=C(O)c1cc[c]([Hg][S]c2ncnc3nc[nH]c23)cc1", "AC50": "1.26 µM (active)"}, {"smiles": "CN(C)C(=O)Oc1cc(OC(=O)N(C)C)cc([C@@H](O)CNC(C)(C)C)c1", "activity, negative = inhibition": "inactive"}, {"smiles": "C[C@@]12CC[C@H](O)C[C@@H]1CC[C@H]1[C@@H]2C[C@@H](O)[C@]2(C)[C@@H](C3=CC(=O)OC3)CC[C@]12O", "activity, negative = inhibition": "inactive"}, {"smiles": "CCN(CC)C(=O)N[C@@H]1C[C@H]2c3cccc4[nH]cc(c34)C[C@@H]2N(C)C1", "activity, negative = inhibition": "inactive"}, {"smiles": "Cc1cc(C)c(C#N)c(SCC(=O)c2ccc(Cl)cc2Cl)n1", "AC50": "5.01 µM (active)"}, {"smiles": "COC(=O)[C@H]1[C@@H](c2ccccc2)[C@@]2(c3ccccc3)Oc3ccccc3[C@@]1(O)[C@@H]2O", "activity, negative = inhibition": "-12.5% [at 11.4 µM]"}]}]}
